Molecules are shown by their SMILES. A number with no mark means an inactive call. Records with an inconclusive call do not appear. The source made the active and inactive calls. Unless noted, the call rests on the fitted dose curve; in most records, active means well fitted curve in the direction sought with a large enough effect in the repeat runs; inconclusive means weak or mixed curves; inactive means no such curve, though single readings can be large; an effect the other way counts as inactive or inconclusive.

For assay [1], the target named is Acetylcholinesterase (Homo sapiens) (UniProt P22303). Briefly: Acetylcholinesterase (AChE) small molecule antagonists: enzyme-based qHTS assay (AID 1347397; calls by dose curve; further: nearly all actives have a fitted effect of over 55% in size; further: potency means the concentration at half of the fitted maximal effect). To be noted: Potency: AChE enzyme activity inhibition. In a few lines: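 rhAChE 50 mU/mL (dispensed) + cpd or DMSO, 30 min RT; add DTNB/acetylthiocholine cocktail, 10 min RT; colorimetric thiocholine readout. qHTS, 1536-well format.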
Background: Quantitative high-throughput screening tests each substance at several concentrations.

For assay [2] the target is unchanged. Description: Acetylcholinesterase (AChE) small molecule antagonists: fluorescence cell-based qHTS assay (AID 1347398; calls by dose curve; further: nearly all actives have a fitted effect of over 50% in size; further: potency means the concentration at half of the fitted maximal effect). The settings on record: Potency: AChE activity. In a few lines: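 Read-out is Thiolite Green fluorescence at Ex/Em = 490/520 nm, formed by reaction with thiocholine released when cellular AChE in SH-SY5Y cells hydrolyzes acetylthiocholine. Compounds were preincubated 30 min at 37 C before substrate.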

Assay [3] has the same target. Briefly: Acetylcholinesterase (AChE) small molecule antagonists: enzyme-based qHTS assay with human liver microsomes (AID 1347399; calls by dose curve; further: nearly all actives have a fitted effect of over 60% in size; further: potency means the concentration at half of the fitted maximal effect). To be noted: Potency: qHTS inhibition. In a few lines:
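Recombinant human AChE (50 mU/mL in the enzyme mix) and human liver microsomes (0.25 mg/mL final) were preincubated with compound and NADPH (0.25 mg/mL final) for 30 min at 37 C. Acetylthiocholine/DTNB was then added; thiocholine was read colorimetrically after 10 min at room temperature.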

Assay [4] has as its target Cytochrome P450 2D6 (Homo sapiens) (UniProt P10635). Briefly: Cytochrome P450 Family 2 Subfamily D Member 6 (CYP2D6) small molecule antagonists: luciferase reporter qHTS assay (AID 1671196). Further: nearly all actives have a fitted effect of over 50% in size. Further: potency means the concentration at half of the fitted maximal effect. In a few lines:
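CYP2D6 enzyme–substrate mix was held with compound for 10 min at room temperature, then NADPH regeneration solution was added and the reaction ran 1 h at room temperature. Luciferin product was detected by luminescence after 20 min with detection reagent.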

For assay [5], the target named is Cytochrome P450 2C19 (Homo sapiens) (UniProt P33261). Briefly: Cytochrome P450 Family 2 Subfamily C Member 19 (CYP2C19) small molecule antagonists: luciferase reporter qHTS assay (AID 1671197). Further: nearly all actives have a fitted effect of over 65% in size. Further: potency means the concentration at half of the fitted maximal effect. In a few lines:
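Luminescent readout of CYP2C19 activity: luciferin product detected 20 min after adding detection reagent. Before that, compound and enzyme-substrate mix preincubated 10 min at room temperature; NADPH-regenerating system started a 1 h, 37C reaction. Ketoconazole as positive control.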
On the technique in general: In a reporter assay the amount or activity of a reporter protein is the signal.

The target in assay [6] is Cytochrome P450 2C9 (Homo sapiens) (UniProt P11712). Briefly: Cytochrome P450 Family 2 Subfamily C Member 9 (CYP2C9) small molecule antagonists: luciferase reporter qHTS assay (AID 1671198). Further: nearly all actives have a fitted effect of over 50% in size. Further: potency means the concentration at half of the fitted maximal effect. In a few lines: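 Enzyme-substrate mix preincubated with compound 10 min at room temperature; reaction started with NADPH regeneration solution, 1 h 37C. Luminescent luciferin product read after 20 min detection reagent.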

For assay [7], the target named is Cytochrome P450 1A2 (Homo sapiens) (UniProt P05177). Briefly: Cytochrome P450 Family 1 Subfamily A Member 2 (CYP1A2) small molecule antagonists: luciferase reporter qHTS assay (AID 1671199). Further: nearly all actives have a fitted effect of over 50% in size. Further: potency means the concentration at half of the fitted maximal effect. The method, boiled down:
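Human CYP1A2 activity measured with a P450-Glo proluciferin substrate; compounds in DMSO preincubated 10 min at room temperature with enzyme-substrate mix, then NADPH regeneration system added for 1 h. Luciferin detection reagent, 20 min, luminescence read.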

For assay [8], the target named is Voltage-gated inwardly rectifying potassium channel KCNH2 (Homo sapiens) (UniProt Q12809). Briefly: Human Ether-a-go-go-Related Gene (hERG) channel small molecule antagonists: fluorescence cell-based qHTS assay (AID 1671200). The method, boiled down:
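Fluorescence at 540 nm emission (480 nm excitation) was recorded kinetically for 2 min at 1-second intervals once the thallium-containing stimulus reached cells previously loaded with FluxOR II dye.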
In general terms: The hERG channel carries a current that helps repolarise heart muscle cells.

For assay [9], the target named is Cytochrome P450 3A4 (Homo sapiens) (UniProt P08684). Description: Cytochrome P450 Family 3 Subfamily A Member 4 (CYP3A4) small molecule antagonists: luciferase reporter qHTS assay (AID 1671201). Further: nearly all actives have a fitted effect of over 50% in size. Further: potency means the concentration at half of the fitted maximal effect. The method, boiled down:
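qHTS, 1536-well. CYP3A4 + proluciferin substrate, cpd 10 min RT → NADPH regen 1 h RT → detection reagent 20 min → luminescence (RLU). Ketoconazole positive control.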

Chain of Cytochrome P450 1A2 (Homo sapiens) (P05177 whole entry, looked up): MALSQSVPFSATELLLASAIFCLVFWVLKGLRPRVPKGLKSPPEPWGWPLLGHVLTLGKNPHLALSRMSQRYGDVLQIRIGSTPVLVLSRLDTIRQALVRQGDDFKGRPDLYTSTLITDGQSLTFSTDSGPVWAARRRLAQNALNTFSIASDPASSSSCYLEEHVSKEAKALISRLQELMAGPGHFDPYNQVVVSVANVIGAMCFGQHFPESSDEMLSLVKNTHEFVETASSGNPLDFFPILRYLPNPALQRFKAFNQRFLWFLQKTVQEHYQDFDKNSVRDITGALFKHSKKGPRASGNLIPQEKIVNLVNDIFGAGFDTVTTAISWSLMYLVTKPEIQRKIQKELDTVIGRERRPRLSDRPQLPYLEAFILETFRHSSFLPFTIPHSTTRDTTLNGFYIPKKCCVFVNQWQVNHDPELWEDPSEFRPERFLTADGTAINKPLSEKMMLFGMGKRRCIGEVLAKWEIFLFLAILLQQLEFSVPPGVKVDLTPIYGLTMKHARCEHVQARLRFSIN
Chain of Cytochrome P450 2C9 (Homo sapiens) (P11712 whole entry, looked up): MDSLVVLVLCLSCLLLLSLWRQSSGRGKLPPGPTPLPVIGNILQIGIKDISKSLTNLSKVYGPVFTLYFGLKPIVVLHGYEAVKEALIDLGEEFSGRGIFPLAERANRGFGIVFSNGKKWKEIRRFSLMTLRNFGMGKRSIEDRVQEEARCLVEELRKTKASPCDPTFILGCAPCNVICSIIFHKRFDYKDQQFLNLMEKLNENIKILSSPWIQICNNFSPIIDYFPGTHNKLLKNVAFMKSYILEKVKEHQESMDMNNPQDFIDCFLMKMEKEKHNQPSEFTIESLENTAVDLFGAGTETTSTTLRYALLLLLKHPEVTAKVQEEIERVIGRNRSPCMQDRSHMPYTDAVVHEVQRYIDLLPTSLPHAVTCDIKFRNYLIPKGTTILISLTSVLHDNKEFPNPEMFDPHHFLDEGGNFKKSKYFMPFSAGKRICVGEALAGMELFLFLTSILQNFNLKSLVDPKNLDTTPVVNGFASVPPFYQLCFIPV
Chain of Cytochrome P450 2C19 (Homo sapiens) (P33261 whole entry, looked up): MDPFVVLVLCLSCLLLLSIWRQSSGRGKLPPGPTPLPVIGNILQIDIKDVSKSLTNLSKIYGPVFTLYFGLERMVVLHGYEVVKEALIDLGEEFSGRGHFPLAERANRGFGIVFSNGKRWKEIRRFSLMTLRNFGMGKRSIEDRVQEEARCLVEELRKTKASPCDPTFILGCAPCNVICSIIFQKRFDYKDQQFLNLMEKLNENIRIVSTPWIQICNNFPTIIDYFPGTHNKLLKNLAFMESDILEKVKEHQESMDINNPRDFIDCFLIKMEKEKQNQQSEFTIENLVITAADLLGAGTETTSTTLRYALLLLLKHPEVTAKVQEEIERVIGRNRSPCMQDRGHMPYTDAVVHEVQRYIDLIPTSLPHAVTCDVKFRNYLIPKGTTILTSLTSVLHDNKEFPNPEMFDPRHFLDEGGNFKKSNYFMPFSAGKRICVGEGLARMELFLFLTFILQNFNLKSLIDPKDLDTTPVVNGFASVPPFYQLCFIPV
Chain of Acetylcholinesterase (Homo sapiens) (P22303 whole entry, looked up): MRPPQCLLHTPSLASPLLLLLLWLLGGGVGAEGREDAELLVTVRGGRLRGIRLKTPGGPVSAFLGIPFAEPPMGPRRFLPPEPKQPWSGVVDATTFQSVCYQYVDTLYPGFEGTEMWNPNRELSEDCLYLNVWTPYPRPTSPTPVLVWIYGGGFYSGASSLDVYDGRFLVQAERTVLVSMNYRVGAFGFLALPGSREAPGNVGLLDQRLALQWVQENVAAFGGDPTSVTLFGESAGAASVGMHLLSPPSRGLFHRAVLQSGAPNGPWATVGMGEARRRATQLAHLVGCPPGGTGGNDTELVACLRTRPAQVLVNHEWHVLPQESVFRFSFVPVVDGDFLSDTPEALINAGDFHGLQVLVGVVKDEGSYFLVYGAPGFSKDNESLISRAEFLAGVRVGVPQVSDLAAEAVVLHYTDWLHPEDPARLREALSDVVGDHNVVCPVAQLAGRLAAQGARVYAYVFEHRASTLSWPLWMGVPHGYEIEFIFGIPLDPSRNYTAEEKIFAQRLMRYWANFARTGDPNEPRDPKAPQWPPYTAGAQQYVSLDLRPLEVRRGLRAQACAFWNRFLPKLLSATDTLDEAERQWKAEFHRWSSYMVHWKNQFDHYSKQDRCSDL
Chain of Cytochrome P450 2D6 (Homo sapiens) (P10635 whole entry, looked up): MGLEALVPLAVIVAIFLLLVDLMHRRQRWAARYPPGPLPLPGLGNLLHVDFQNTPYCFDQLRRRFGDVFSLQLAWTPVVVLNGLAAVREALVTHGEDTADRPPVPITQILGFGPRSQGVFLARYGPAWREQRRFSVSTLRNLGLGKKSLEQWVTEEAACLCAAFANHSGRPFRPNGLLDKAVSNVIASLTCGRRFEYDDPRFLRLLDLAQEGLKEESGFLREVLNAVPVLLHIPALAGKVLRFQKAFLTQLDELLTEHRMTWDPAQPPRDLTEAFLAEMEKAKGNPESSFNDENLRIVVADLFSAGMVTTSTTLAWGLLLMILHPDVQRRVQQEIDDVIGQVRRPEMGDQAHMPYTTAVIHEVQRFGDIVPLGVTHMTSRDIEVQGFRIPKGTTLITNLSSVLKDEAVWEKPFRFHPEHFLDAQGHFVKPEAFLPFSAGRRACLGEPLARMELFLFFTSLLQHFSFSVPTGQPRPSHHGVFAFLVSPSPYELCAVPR
Chain of Voltage-gated inwardly rectifying potassium channel KCNH2 (Homo sapiens) (Q12809 whole entry, looked up): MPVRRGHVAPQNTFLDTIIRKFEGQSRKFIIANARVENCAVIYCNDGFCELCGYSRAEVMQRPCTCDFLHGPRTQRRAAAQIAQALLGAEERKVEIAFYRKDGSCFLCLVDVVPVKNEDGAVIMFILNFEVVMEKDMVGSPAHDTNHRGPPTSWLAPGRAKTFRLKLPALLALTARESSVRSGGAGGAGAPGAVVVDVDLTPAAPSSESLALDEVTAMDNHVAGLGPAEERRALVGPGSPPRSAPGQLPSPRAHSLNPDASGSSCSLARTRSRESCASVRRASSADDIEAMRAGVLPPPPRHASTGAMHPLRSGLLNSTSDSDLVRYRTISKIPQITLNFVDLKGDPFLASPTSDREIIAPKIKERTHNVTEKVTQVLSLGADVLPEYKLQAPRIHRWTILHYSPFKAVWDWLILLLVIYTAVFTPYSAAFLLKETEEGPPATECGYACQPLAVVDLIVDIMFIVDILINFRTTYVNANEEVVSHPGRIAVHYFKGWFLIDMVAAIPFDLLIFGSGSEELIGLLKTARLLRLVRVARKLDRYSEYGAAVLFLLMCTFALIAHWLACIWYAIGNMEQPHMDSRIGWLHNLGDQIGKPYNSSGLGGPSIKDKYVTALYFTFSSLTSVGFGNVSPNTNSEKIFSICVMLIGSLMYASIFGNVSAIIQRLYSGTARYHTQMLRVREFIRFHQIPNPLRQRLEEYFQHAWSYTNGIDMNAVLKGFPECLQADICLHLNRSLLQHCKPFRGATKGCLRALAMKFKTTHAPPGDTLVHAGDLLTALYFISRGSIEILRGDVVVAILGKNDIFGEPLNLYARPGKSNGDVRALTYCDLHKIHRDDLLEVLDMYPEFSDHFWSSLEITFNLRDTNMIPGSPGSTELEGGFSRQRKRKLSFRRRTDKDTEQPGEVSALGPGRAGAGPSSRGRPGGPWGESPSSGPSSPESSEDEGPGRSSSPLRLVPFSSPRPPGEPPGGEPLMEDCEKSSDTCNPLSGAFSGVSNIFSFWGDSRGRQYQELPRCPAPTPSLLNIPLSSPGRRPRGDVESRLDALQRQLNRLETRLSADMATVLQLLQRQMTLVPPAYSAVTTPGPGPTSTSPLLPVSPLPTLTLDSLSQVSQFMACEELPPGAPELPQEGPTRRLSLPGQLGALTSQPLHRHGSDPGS
Chain of Cytochrome P450 3A4 (Homo sapiens) (P08684 whole entry, looked up): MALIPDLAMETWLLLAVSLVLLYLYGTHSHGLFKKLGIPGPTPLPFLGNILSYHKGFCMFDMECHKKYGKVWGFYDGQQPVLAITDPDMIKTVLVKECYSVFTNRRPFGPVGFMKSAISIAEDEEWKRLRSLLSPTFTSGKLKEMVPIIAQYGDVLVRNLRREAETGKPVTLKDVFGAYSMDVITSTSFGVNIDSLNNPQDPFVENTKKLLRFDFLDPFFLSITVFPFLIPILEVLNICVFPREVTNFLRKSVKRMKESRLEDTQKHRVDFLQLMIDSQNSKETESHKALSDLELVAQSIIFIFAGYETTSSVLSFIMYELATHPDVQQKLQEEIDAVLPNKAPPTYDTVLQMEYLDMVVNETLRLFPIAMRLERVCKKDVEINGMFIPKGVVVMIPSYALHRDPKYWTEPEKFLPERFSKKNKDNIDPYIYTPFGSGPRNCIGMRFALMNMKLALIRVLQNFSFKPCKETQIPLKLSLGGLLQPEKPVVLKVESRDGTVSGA

`CC(C)(C)NCC(O)c1cc(Cl)c(N)c(Cl)c1` (stereo unspecified): the Potency result in assay [1], in [2], in assay [3], in [5], in assay [6] and in assay [7] was “inactive” in each case. The Potency entry in [8] and in assay [9] was “inactive” in each case. Also, the Potency in assay [4] is 15.5 µM (active).

For `CCOC(=O)C(c1c(O)c2ccccc2oc1=O)c1c(O)c2ccccc2oc1=O`, the Potency entry in assay [1], in [2], in assay [3], in [4], in assay [5] and in [8] was “inactive” each time. Also, the Potency result in assay [9] is “inactive”. Further, the Potency in assay [6] was 2.75 µM (active); in assay [7], 27.5 µM (active).

With `O=[N+]([O-])c1cccc2c([N+](=O)[O-])cccc12`, the Potency result in assay [1], in [2] and in assay [3] was “inactive” each time. Further, the Potency in assay [4] was 11.3 µM (active); in [5], 22.6 µM (active); in assay [6], 40.1 µM (active); in assay [7] it was 1.01 µM (active); in assay [9], 31.9 µM (active).

For the compound `C[C@@H]1CN(C2CCC(C#N)(c3ccc(F)cc3)CC2)CC[C@]1(C(=O)O)c1ccccc1` (stereo partly specified), the Potency entry in assay [1], in assay [2], in assay [3], in assay [5], in assay [6] and in assay [7] was “inactive” throughout. For the same compound, the Potency result in [9] was “inactive”. Further, the Potency in [4] is 1.55 µM (active).

As to `CC(=O)C(Cl)Cl`, the Potency result in [1], in assay [2], in assay [3], in assay [4], in [5] and in assay [6] was “inactive” each time. Besides, the Potency result in assay [7], in [8] and in assay [9] was “inactive” each time.

`O=NN1CCN(N=O)CC1`: the Potency entry in assay [1], in assay [2], in [3], in assay [4], in [5] and in [6] was “inactive” in each case. The Potency entry in assay [7], in assay [8] and in assay [9] was “inactive” in each case.

In the case of `CNCC(=O)c1ccc(O)c(O)c1`, the Potency entry in assay [1], in assay [2], in assay [3], in assay [4], in [5] and in assay [6] was “inactive” throughout. Besides, the Potency entry in assay [7], in [8] and in assay [9] was “inactive” throughout.

On to `CC(C)(C)C(=O)C(Oc1ccc(Cl)cc1)n1cncn1` (stereo unspecified), for which the Potency entry in assay [1], in assay [2], in assay [3], in assay [4] and in assay [8] was “inactive” in each case. Besides, the Potency in [5] was 3.17 µM (active); in assay [6], 12.6 µM (active); in [7], 35.5 µM (active); in assay [9], 0.399 µM (active).

As to `NC(=O)O`, the Potency entry in [1], in assay [2], in assay [3], in [4], in assay [5] and in assay [6] was “inactive” throughout. The Potency result in [7], in assay [8] and in [9] was “inactive” each time.

With `CCOC(=O)CP(=O)(OCC)OCC`, the Potency entry in assay [1], in assay [2], in assay [3], in [4], in assay [5] and in [6] was “inactive” in each case. The Potency entry in [7], in assay [8] and in assay [9] was “inactive” throughout.

In the case of `COc1cccc2c1cc([N+](=O)[O-])c1c(C(=O)O)cc3c(c12)OCO3`, the Potency result in [1], in [2], in assay [3], in assay [4] and in [8] was “inactive” throughout. Further, the Potency is 79.6 µM (active) in [5], 28.3 µM (active) in assay [6], 39.9 µM (active) in assay [7] and 22.4 µM (active) in [9].

Take `CC(Cl)(Cl)[N+](=O)[O-]`: the Potency result in [1], in assay [2], in assay [3], in assay [4], in [5] and in assay [6] was “inactive” each time. Moreover, the Potency entry in assay [7] and in assay [9] was “inactive” throughout.

Consider `COc1cccc(C(=O)NN(C(=O)c2cc(C)cc(C)c2)C(C)(C)C)c1C`, for which the Potency entry in assay [1], in assay [2], in [3] and in assay [7] was “inactive” throughout. For the same compound, the Potency in assay [4] is 39.9 µM (active); in assay [5], 3.56 µM (active); in [6], 17.8 µM (active); in assay [9], 0.71 µM (active).

In the case of `O=S(=O)(O)C(F)(F)C(F)(F)C(F)(F)C(F)(F)C(F)(F)C(F)(F)F`, the Potency entry in assay [1], in [2], in assay [3], in assay [4], in [7] and in assay [8] was “inactive” throughout. Also, the Potency entry in [9] was “inactive”. Moreover, the Potency in [5] is 79.6 µM (active); in [6] it was 1.12 µM (active).

For `C[N+](C)=CCl`, the Potency result in assay [1], in [2], in assay [3], in assay [4], in assay [5] and in assay [6] was “inactive” throughout. Moreover, the Potency entry in [7], in [8] and in assay [9] was “inactive” each time.

In the case of `CC1CCCCC1NC(=O)Nc1ccccc1` (stereo unspecified), the Potency result in [1], in [2], in assay [3] and in assay [8] was “inactive” in each case. Further, the Potency is 71 µM (active) in [4]; 11.2 µM (active) in assay [5]; 35.6 µM (active) in assay [6]; 31.7 µM (active) in [7]; 11.2 µM (active) in [9].

In the case of `CCOP(=S)(Oc1cnc(C(C)(C)C)nc1)OC(C)C` (stereo unspecified), the Potency in assay [1] was 63.3 µM (active); in assay [2] it was 39.9 µM (active); in assay [3] it was 10 µM (active); in assay [4] it was 35.6 µM (active); in assay [5] it was 0.356 µM (active); in assay [6], 1.59 µM (active). For the same compound, the Potency is 22.4 µM (active) in [7] and 1.59 µM (active) in assay [9].

Regarding `OC(Cn1cncn1)(c1ccc(F)cc1)c1ccccc1F` (stereo unspecified), the Potency entry in [1], in assay [2], in [3] and in assay [8] was “inactive” throughout. For the same compound, the Potency in [4] was 35.6 µM (active); in assay [5] it was 2 µM (active); in [6], 0.796 µM (active); in assay [7] it was 31.7 µM (active); in assay [9], 0.224 µM (active).

Consider `CCC/C(=N\OCC)C1=C(O)CC(CC(C)SCC)CC1=O` (stereo unspecified), for which the Potency entry in assay [1], in [2], in assay [3] and in assay [9] was “inactive” throughout. The Potency is 11.3 µM (active) in assay [4], 8.99 µM (active) in [5], 31.9 µM (active) in assay [6] and 35.8 µM (active) in assay [7].

As for `CCc1cc2c(s1)-n1c(C)nnc1CN=C2c1ccccc1Cl`, the Potency entry in assay [1], in [2], in [3], in assay [4], in [5] and in assay [6] was “inactive” throughout. In addition, the Potency result in assay [7], in assay [8] and in assay [9] was “inactive” in each case.

In the case of `CN(N=O)C(N)=O`, the Potency result in assay [1], in assay [2], in [3], in assay [4], in assay [5] and in assay [6] was “inactive” each time. In addition, the Potency result in assay [7], in assay [8] and in [9] was “inactive” throughout.

Take `CCCCc1c(C)nc(NCC)[nH]c1=O`: the Potency entry in assay [1], in assay [2], in assay [3], in assay [4], in assay [6] and in assay [8] was “inactive” in each case. Further, the Potency entry in assay [9] is “inactive”. Further, the Potency in [5] is 79.6 µM (active); in [7] it was 17.8 µM (active).

With `CCN(CC)C(C)C(=O)c1ccccc1` (stereo unspecified), the Potency entry in assay [1], in assay [2], in assay [3], in [5], in [6] and in assay [7] was “inactive” each time. Moreover, the Potency result in [8] and in assay [9] was “inactive” each time. Also, the Potency in [4] was 19.5 µM (active).

The values above are taken from PubChem BioAssay (Tox21).
